Measured values: the supplement of paper PMC6555819

How the values were obtained:
Assay in all cases: PBM binding z-score (relative to random genomic background probes); higher = stronger binding; sequences stand for … in GC…GCGATTGACAGCGTAGAATGAAGG
[1] = tested on: PPARg:RXRa DBDmut IVT, anti-RXR (DBD mutation: RXRa K156A/R161A, NR concentration 270 nM, RXRa partner concentration 90 nM)
Outline: (§1)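 For binding z-scores, the reference was random background probes on custom Agilent 4×180K protein-binding microarrays. These arrays were incubated 1 h with ligand-free nuclear receptor dimers in PBS pH 7.4, 2% milk, 0.02% Triton X-100, 1 mM DTT, 0.2 mg/mL BSA and 0.4 mg/ml salmon testes DNA. Fluorescence was scanned after antibody detection of each partner (one per run) and regression-normalized.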

[2] = tested on: PPARg:RXRa IVT, anti-PPARg (NR concentration 270 nM, RXRa partner concentration 90 nM)
Outline: as §1

[3] = tested on: PPARg DBDmut:RXRa IVT, anti-PPARg (DBD mutation: PPARg1 K132A/R137A, NR concentration 270 nM, RXRa partner concentration 90 nM)
Outline: as §1

[4] = tested on: PPARg DBDmut IVT, anti-PPARg (DBD mutation: PPARg1 K132A/R137A, NR concentration 270 nM)
Outline: as §1

[5] = tested on: PPARg homodimer (NR concentration 180 nM)
Outline: as §1

[6] = tested on: PXR:RXRa (NR concentration 270 nM, RXRa partner concentration 90 nM)
Outline: as §1

[7] = tested on: PXR homodimer (NR concentration 270 nM)
Outline: as §1

[8] = tested on: RARa:RXR (NR concentration 270 nM, RXRa partner concentration 90 nM)
Outline: as §1

[9] = tested on: RARa homodimer (NR concentration 270 nM)
Outline: as §1

[10] = tested on: RARb:RXRa (NR concentration 270 nM, RXRa partner concentration 90 nM)
Outline: as §1

[11] = tested on: RARb homodimer (NR concentration 270 nM)
Outline: as §1

[12] = tested on: RARg:RXRa (NR concentration 270 nM, RXRa partner concentration 90 nM)
Outline: as §1

[13] = tested on: RARg homodimer (NR concentration 270 nM)
Outline: as §1

[14] = tested on: RXRa DBDmut IVT, anti-RXR (DBD mutation: RXRa K156A/R161A, NR concentration 90 nM)
Outline: as §1

[15] = tested on: RXRa homodimer (NR concentration 180 nM)
Outline: as §1

[16] = tested on: THRa:RXRa (NR concentration 90 nM, RXRa partner concentration 90 nM)
Outline: as §1

[17] = tested on: THRa homodimer (NR concentration 90 nM)
Outline: as §1

[18] = tested on: VDR homodimer (NR concentration 270 nM)
Outline: as §1

| Sequence | PBM binding z-score [1] | PBM binding z-score [2] | PBM binding z-score [3] | PBM binding z-score [4] | PBM binding z-score [5] | PBM binding z-score [6] | PBM binding z-score [7] | PBM binding z-score [8] | PBM binding z-score [9] | PBM binding z-score [10] | PBM binding z-score [11] | PBM binding z-score [12] | PBM binding z-score [13] | PBM binding z-score [14] | PBM binding z-score [15] | PBM binding z-score [16] | PBM binding z-score [17] | PBM binding z-score [18] |
| --- | --- | --- | --- | --- | --- | --- | --- | --- | --- | --- | --- | --- | --- | --- | --- | --- | --- | --- |
| CCTATTAGTTGACCATAGGGGCAACCGAAGCTCG | 0.502 | 0.611 | 0.353 | -0.128 | 1.32 | 0.256 | 0.563 | 0.446 | 1.9 | 0.983 | 1.3 | 0.669 | 0.729 | 0.6 | 0.362 | 0.842 | 0.596 | 0.581 |
| CTCGAAAGGTCGGTTGATGTGAGTATACGGATAA | 0.122 | 0.641 | 0.802 | 0.00433 | 1.37 | 1.07 | 0.216 | 1.41 | 0.252 | 2.86 | 1.8 | 2.39 | 2.37 | 0.767 | 1.96 | 2.01 | -0.0197 | 0.986 |
| GCTAGCAGGCCATTTGGGTCACTGAATGACGGGC | 1.8 | 2.35 | -0.118 | -0.738 | -0.224 | 0.537 | -0.19 | 0.876 | -0.661 | 1.49 | 1.94 | 0.989 | 1.4 | 0.125 | 0.735 | 1.95 | 0.65 | 0.43 |
| TCTTGTAGATCAAGCAGGCTAAGAAAGCCTGAGT | 1.46 | 0.173 | -0.469 | 1.11 | -0.6 | -0.424 | -0.306 | -0.588 | -1.2 | -0.756 | -0.885 | -0.605 | -0.521 | 0.402 | -0.67 | -0.805 | -0.733 | -0.349 |
| CGTCCAAGTTCAGCAGGTCAGTGAAAGCGACGTG | 0.444 | 0.339 | -0.163 | -0.669 | 1.77 | 2.59 | 1.6 | 2.38 | 0.583 | 3.75 | 3.8 | 3.81 | 3.65 | 3.67 | 2.52 | 1.96 | 0.713 | 3.65 |
| CGACCAAGGTCAAAGGTCAGTGAAGAGATGACGG | 4.11 | 6.17 | 1.79 | 0.574 | 5.46 | 7.16 | 1.55 | 9.08 | 2.47 | 5.95 | 5.51 | 8.66 | 8.05 | 3.97 | 10.4 | 4.71 | 2.27 | 3.83 |
| TCTTGAAGATCAATAGAGGTTAAGAAAGTGCGCT | 1.44 | 0.203 | 0.527 | 0.485 | -0.0803 | 3.15 | 0.215 | 1.81 | -0.211 | 0.913 | 1.17 | 0.73 | 0.205 | 0.671 | 1.49 | 2.53 | -0.674 | -0.178 |
| CTCGAAAGGTCGGTAGAGGTGAGTATACGGATAA | -0.427 | 1.32 | -0.234 | 0.272 | 1.1 | 2.69 | 0.0204 | 2.63 | 0.416 | 3.13 | 2.52 | 2.89 | 2.98 | 0.197 | 2.49 | 4.38 | -0.139 | 0.0872 |
| AGAATGAGGTTTTACGTAGATCAGGGAAGAAAGT | 0.314 | -0.118 | 0.643 | 0.771 | 0.322 | 0.0449 | 0.0851 | 0.000653 | 0.0667 | -0.00199 | -0.169 | -0.132 | 0.114 | 0.185 | -0.108 | 0.3 | 0.0915 | 0.172 |
| CATACTAGGTCACAGAGGTCAAAGTCCGTGCGTA | 7.7 | 8.21 | 1.7 | 0.913 | 4.99 | 6.49 | 11.3 | 6.62 | 2.6 | 5.27 | 5.73 | 7.31 | 7.56 | 3.27 | 7.91 | 4.72 | 3.18 | 6.84 |
| CCGACCGGGGCAGAAAGGTTACCATACCATCCGG | -0.478 | -0.0375 | -0.85 | -1.32 | 0.496 | 1.16 | -0.029 | 1.83 | -0.144 | 2.06 | 2.41 | 2.1 | 1.87 | -0.807 | 1.89 | 1.53 | -0.148 | 0.0914 |
| TCTATTAGATGAAGGGCAACCGACGAGTCCGTTT | 2.54 | 0.861 | 0.95 | 0.278 | 0.308 | 0.796 | 1.11 | 0.642 | 0.636 | 1.47 | 1.1 | 0.508 | 0.672 | 1.4 | 0.961 | 0.13 | -0.334 | 0.972 |
| ACTCGGAAGACAAAGGTCAGAGCTACGCCAGTGA | 0.385 | 1.77 | 0.488 | -0.549 | 2.44 | 3.25 | 0.247 | 3.84 | 0.864 | 4.07 | 4.33 | 4.5 | 4.21 | 0.211 | 4.56 | 2.57 | 0.0345 | 0.445 |
| GTACTAAGGTGAATAGGTCGTTGATGAGTAGGCG | 2.8 | 3.12 | 0.603 | 0.0798 | 1.34 | 1.22 | 0.545 | 2.45 | 1.14 | 2.62 | 2.3 | 3.3 | 1.84 | 0.451 | 2.22 | 3.11 | 1.66 | 0.722 |
| GGAACGAGGGGAAAGTTGATAGCATCTGTCGACG | 1.59 | 1.99 | 0.258 | -1.07 | 0.339 | -0.114 | -0.142 | -0.0298 | 0.277 | 0.213 | 0.0344 | 0.0991 | 0.188 | 0.287 | 0.258 | 0.0347 | -0.259 | -0.402 |
